# Screening data from PubChem.
# Rows were chosen to be rich in hits. Some 1.3% of all compounds tested hit in one or more screens of this group.
# NPR2 activator = human GC-B receptor activators, primary screen, HEK293 GC-B cells, cGMP TR-FRET, EC30 CNP | AID 1920062, 2024 | activation, % at 10 µM | 370,000 tested, 0.11% active | Atrial natriuretic peptide receptor 2 (Homo sapiens), P20594 | 0% at EC30 CNP, 100% saturating CNP;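 active = activation at 10 µM reaching about 35% in either raw or pattern-adjusted values, limit read from the data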
# HIF act = HIF pathway transcriptional activators, primary screen, cell-based, U2OS HRE-luciferase, luminescence | activation, % at 7.5 µM (by protocol) | 300,000 tested, 0.32% active | U2OS HRE-luciferase reporter; normalized: DMSO 0%, desferrioxamine 100%;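 active = mean activation of at least 10% of the iron chelator positive control signal, with at least half of replicates also reaching 10%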
# proKLK7 act = proKLK7 zymogen activators, primary screen, biochemical, fluorescence intensity. Kallikrein-7 (Homo sapiens), P49862. purified proKLK7, EDANS-DABCYL substrate fluorescence; 100% is mature enzyme control, 0% vehicle. activation, % at 7 µM. 370,000 tested, 0.9% active;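 active = activation above the mean of all tested compounds plus 3 SD, computed per campaign excluding outliers beyond control limits, cut at about 13% in these data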
# GC-A act = GC-A stimulated cGMP production enhancers – HEK293 GC-A cells, cGMP TR-FRET, EC30 ANP, primary screen. Atrial natriuretic peptide receptor 1 (Homo sapiens), P16066. 0% at EC30 ANP, 100% saturating ANP. activation, % at 10 µM. 370,000 tested, 0.14% active; in the data active = activation above about 40%
# Target sequence (P16066 whole entry, looked up): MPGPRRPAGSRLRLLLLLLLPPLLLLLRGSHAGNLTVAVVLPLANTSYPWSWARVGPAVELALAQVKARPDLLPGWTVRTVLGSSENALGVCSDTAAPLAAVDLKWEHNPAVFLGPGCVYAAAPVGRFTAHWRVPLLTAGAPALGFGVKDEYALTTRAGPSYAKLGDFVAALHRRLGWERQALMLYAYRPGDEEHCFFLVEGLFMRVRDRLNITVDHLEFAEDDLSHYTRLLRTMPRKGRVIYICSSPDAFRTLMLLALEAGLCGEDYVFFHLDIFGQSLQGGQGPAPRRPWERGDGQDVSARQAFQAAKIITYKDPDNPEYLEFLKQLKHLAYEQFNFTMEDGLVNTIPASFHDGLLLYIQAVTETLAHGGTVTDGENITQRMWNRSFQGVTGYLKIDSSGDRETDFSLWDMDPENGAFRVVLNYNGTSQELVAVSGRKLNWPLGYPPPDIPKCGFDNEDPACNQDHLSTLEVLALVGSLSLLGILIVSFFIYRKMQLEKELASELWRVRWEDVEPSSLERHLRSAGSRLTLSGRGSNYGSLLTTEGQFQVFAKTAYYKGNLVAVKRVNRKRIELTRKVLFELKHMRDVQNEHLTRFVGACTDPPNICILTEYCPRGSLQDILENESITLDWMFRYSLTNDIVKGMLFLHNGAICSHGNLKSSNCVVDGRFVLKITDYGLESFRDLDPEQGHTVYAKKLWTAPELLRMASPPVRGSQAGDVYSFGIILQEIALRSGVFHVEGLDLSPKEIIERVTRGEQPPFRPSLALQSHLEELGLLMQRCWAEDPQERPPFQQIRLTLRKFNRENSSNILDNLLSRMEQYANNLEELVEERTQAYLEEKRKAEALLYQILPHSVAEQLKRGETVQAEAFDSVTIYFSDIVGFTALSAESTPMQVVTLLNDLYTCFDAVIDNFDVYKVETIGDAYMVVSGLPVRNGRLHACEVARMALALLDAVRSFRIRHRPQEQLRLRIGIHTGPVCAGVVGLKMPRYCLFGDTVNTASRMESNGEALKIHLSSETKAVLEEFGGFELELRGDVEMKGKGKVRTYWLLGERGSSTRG
# The depositor's hits bear a star; . = not tested or not shown.
SMILES,NPR2 activator,HIF act,proKLK7 act,GC-A act
Cc1cc(C)c2c(=N)c3ccccc3n(CCCCCCCCn3c4ccccc4c(=N)c4c(C)cc(C)nc43)c2n1,-7,.,37*,-5
CC1(OC(=O)c2cccs2)C(=O)C=C2C=C(C3CC3)OC=C2C1=O (stereo not given),-3,112*,0,4
Cc1ccc(Cc2c(-c3ccco3)nc3c(C)cc(Br)cn23)cc1,50*,.,-1,49*
COc1cccc(/C=N/NC(=O)c2c(C)nc3ccc(Cl)cn23)c1O,-10,86*,-6,0
O=S(=O)(CC1NCc2cc(F)ccc21)NC1CCCC1 (stereo not given),6,.,0,1
CC(NC(=O)c1cc2c(=O)n3ccccc3nc2n(CC2CCCO2)c1=N)c1ccccc1 (stereo not given),1,0,12,17
Nn1c(SCC(=O)Nc2ccccc2-c2ccccc2)nnc1-c1cc(-c2ccc(F)cc2)n[nH]1,-5,.,0,1
O=C(CCc1ccccc1)N[C@H]1[C@@H](O)CCC[C@]12C(=O)N(Cc1ccccc1)c1ccccc12,-13,.,0,-15
Cc1ccc(C2(O)CN(c3ccccc3C)C3=[N+]2CCS3)cc1 (stereo not given),-8,12*,0,-1
COc1ccc(N/C=C\C(=O)c2ccc3c(c2)OCO3)cc1,6,13*,0,7
CCC(=O)NC(c1cccs1)c1cc(Cl)c2cccnc2c1O (stereo not given),1,31*,0,-5
COc1ccc(/C=N/NC(=O)c2ccccc2O)cc1CSc1ccccn1,-1,197*,0,5
COc1cc([N+](=O)[O-])cc2sc(NC(=O)C3CC3)nc12,-4,1,1,47*
O=C1c2ccccc2C(=O)N1c1nc2nccc(-c3ccccc3)n2n1,-11,-1,4,-2
c1coc(-c2ccnc3nc(-n4cccc4)nn23)c1,-6,0,0,-3
O=C(CSc1ncnc2scc(-c3ccc(Cl)cc3)c12)Nc1ccccc1-c1ccccc1,-1,.,-1,-5
Cc1onc(C(=O)N2CCN(C(c3ccc(Cl)cc3)c3ccc(Cl)cc3)CC2)c1[N+](=O)[O-],-3,.,.,-9
O=C(NCc1nc2ccccc2[nH]1)c1ccccc1F,6,1,1,-3
COCCNC(=O)c1sc2nc(-c3ccccc3)cn2c1C,2,71*,0,11
CC(=O)NC(c1ccc(N(C)C)cc1)c1cc(Cl)c2cccnc2c1O (stereo not given),-3,.,-1,6
CCC(C)(C)c1nnc(NC(=O)C2CCN(C(=O)c3ccco3)CC2)s1,2,27*,0,10
Cc1cccn2c(=O)c3cc(C(=O)NCc4ccco4)c(=N)n(CCc4ccccc4)c3nc12,-2,.,18*,9
N#CC1=C(N)C(C#N)(C#N)C(c2cccnc2)C2CN(C(=O)OCc3ccccc3)CC=C12 (stereo not given),0,0,0,0
Cc1ccc(-c2nc3ncccn3c2NC(=O)c2ccc(F)cc2)cc1,3,.,13,-1
COc1ccccc1CNC(=O)CCN1C(=O)c2ccccc2C1=O,4,0,0,4
SMILES,NPR2 activator,HIF act,proKLK7 act,GC-A act
COC(=O)c1ccc2nc(-c3ccco3)c(Cc3cccc(F)c3)n2c1,42*,.,-5,29
C[C@H]1[C@@H](N(C)Cc2ccccc2)CC[C@@]23CCCN2C(=O)CCC[C@@H]13,0,.,.,3
C/C(=N\OCc1nc2ccccc2c(=O)n1/N=C/c1cc(C)cc([N+](=O)[O-])c1O)c1ccccc1,3,9.6*,2,-13
Cc1cc(C)nc(Sc2ncnc(N)c2[N+](=O)[O-])n1,2,11*,0,2
COC(=O)[C@]12C[C@H](CC(=O)NCC3CCCCC3)C(=O)N(Cc3cccc4ccccc34)C1=C[C@H](C(C)(C)C)O[C@@H]2C,2,.,1,-3
Cc1nn(Cc2ccccc2)c(Cl)c1/C=N/NC(=O)c1cccnc1,-4,0,1,0
CCn1c(-c2ccsc2)nc2c1c(=O)[nH]c(=O)n2Cc1ccccc1,42*,0,0,31
CCOC(=O)c1[nH]c2ccccc2c1N=CN(C)C,6,0,0,-11
COCCCNC(=O)c1ccc(Cn2c(=O)c3ccccc3n(Cc3ccc(Br)cc3)c2=O)cc1,11,.,1,-4
CCC(=O)NC(c1ccc(C)cc1)c1ccc2cccnc2c1O (stereo not given),1,97*,1,2
O=C(O)c1ccc2cccc(O)c2n1,1,40*,0,3
O=C(Cn1nnc(-c2ccccc2)n1)OC1CCOC1=O (stereo not given),1,0,0,54*
COc1ccc(CNC2CCC23CCC(C)CC3)cc1OC (stereo not given),-6,.,.,-7
N=c1c2c(-c3ccccc3)c(-c3ccccc3)n(CCc3ccccc3)c2ncn1CCO,-30,.,0,-31
Oc1ccc(CN2CCN(Cc3ccccc3)CC2)c2cccnc12,2,11*,0,-2
Cc1ccc(C(=O)N/N=C/c2c(O)ccc3ccccc23)cn1,-4,37*,-7,-2
COc1ccc(/C=N/NC(=S)Nc2cc(S(=O)(=O)N3CCOCC3)ccc2N2CCOCC2)cc1O,12,35*,0,2
COc1ccc(CN(CCN2CCOCC2)C(=O)c2cc(F)cc(F)c2)cc1OC,-9,.,0,2
Cc1c(Cl)ccc2sc(NC(=O)CN3C(=O)c4ccccc4C3=O)nc12,-4,0,0,11
COc1ccc(N2CCN(c3ccc(N4C(=O)CC(C)C4=O)cc3[N+](=O)[O-])CC2)cc1 (stereo not given),3,66*,0,1
CCCCn1c(NC(C)=O)c(C#N)c2nc3ccccc3nc21,-7,-1,-21,4
COc1cccc(/C=N/NC(=O)CSc2nnc(C)n2-c2ccccc2)c1O,0,1,-1,1
CCC(C(=O)Nc1ccccc1N1CCCC1)c1cccc(C)c1 (stereo not given),-23,.,0,-10
CCOC(=O)CS(=O)(=O)c1nc(-c2ccccc2)cc(C(F)(F)F)n1,10,1,1,54*
COc1cccc(CCNC(=O)CCc2nc(-c3ccccc3F)no2)c1,-5,.,0,-1
CCOC(=O)c1[nH]cnc1N=Nc1c(O)ccc2ccccc12,38*,38*,0,36
Cc1ccc(-c2nc3ncccn3c2NC(=O)c2ccccc2)cc1,5,.,6,-2
Cc1coc2c(C)c3oc(=O)c4c(c3cc12)CCCC4,-1,0,-4,-4
COc1ccc2cc(C(C)C(=O)N3CCC(C(N)=O)CC3)ccc2c1 (stereo not given),2,28*,0,-2
